KDM5B inhibitor = inhibitors of human KDM5B histone demethylase. Potency, µM (top dose mostly 57.7 µM), actives largely listed as inhibitors. 220,000 tested, 2.6% active. KDM5B demethylase, FDH-coupled NADH fluorescence (FDH is formaldehyde dehydrogenase); active means well fitted inhibition curve with a large enough effect; further: nearly all actives have a fitted effect of over 70% in size
Target sequence (Q9UGL1 whole entry, looked up): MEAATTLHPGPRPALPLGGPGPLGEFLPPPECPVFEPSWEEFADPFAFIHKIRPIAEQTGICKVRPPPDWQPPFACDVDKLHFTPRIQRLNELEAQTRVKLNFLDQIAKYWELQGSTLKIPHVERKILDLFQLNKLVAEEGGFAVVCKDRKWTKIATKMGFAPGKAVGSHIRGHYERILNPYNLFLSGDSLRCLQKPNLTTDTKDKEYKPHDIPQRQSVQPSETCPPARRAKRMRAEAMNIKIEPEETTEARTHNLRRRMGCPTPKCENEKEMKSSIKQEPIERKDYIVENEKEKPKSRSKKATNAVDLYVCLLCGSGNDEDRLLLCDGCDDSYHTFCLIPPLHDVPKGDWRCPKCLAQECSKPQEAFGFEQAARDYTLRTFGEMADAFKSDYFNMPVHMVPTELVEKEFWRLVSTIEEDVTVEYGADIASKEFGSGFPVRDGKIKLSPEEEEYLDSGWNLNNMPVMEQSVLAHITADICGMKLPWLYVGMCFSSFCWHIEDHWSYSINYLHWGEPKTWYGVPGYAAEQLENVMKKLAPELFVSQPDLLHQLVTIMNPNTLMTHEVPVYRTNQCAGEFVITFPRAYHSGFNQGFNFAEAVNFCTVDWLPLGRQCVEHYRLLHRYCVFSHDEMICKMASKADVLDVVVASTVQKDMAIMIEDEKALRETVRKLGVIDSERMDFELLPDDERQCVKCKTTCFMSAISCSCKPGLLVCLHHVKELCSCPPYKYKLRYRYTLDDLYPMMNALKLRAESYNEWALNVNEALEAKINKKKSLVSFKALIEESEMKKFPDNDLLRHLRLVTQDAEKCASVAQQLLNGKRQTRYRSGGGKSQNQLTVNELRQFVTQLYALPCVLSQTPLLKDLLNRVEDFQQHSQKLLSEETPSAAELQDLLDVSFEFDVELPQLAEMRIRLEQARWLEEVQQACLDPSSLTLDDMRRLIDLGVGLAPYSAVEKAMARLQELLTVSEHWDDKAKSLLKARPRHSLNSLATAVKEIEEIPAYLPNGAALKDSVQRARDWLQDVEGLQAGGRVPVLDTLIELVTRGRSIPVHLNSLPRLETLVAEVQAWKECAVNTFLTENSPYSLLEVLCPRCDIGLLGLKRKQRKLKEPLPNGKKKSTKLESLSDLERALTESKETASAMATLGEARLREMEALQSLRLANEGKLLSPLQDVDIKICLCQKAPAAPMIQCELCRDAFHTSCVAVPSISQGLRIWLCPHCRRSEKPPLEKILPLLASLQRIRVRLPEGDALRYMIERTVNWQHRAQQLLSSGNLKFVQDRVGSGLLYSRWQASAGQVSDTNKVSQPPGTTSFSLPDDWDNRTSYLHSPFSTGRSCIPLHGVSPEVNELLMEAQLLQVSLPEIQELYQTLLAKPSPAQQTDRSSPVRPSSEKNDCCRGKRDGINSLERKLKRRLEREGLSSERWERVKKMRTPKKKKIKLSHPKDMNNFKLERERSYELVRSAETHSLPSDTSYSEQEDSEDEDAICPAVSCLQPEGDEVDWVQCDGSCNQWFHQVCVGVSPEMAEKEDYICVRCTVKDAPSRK
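Coupled FDH/NAD⁺ fluorescence readout. KDM5BΔAP 200 nM final; compound titration, 10 min RT preincubation; substrate mix 12.5 µM H3K4me3, 25 µM 2-OG, 50 µM Fe(II), 100 µM ascorbate, 0.25 mM NAD⁺, 0.25 U/mL FDH; ΔRFU over 30 min.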
Numbers stand for hits; n = inactive. Shown is part of a subset that was picked to be rich in hits.

SMILES | KDM5B inhibitor
CC(C)c1ccc(CN2CCc3ncc(C(=O)NCc4ccccc4)n3CC2)cc1 | n
O=C(NC1CCN(c2cc(-c3ccccc3)[nH]n2)C1)c1ccccc1F (stereo not drawn) | n
Cc1noc2ccc(-c3cccnc3)nc12 | n
COc1cccc(-c2ccc(NC(=O)C3CCCN(Cc4cnc(C)s4)C3)cc2)c1 (stereo not drawn) | n
Cc1ccc(C2CC(=O)NC3=C2C(=O)CC(C)(C)C3)cc1 (stereo not drawn) | n
Cc1oc2ccn(Cc3cccc(F)c3)c(=O)c2c1C(=O)NC(C)c1ccccn1 (stereo not drawn) | n
CC(C)CCC1(C)NC(=O)N(c2ccc(Br)cc2)N1 (stereo not drawn) | n
Cc1cccc(/C=N/NC(=O)c2cccs2)c1 | n
O=C(Nc1cccc(S(=O)(=O)N2CCCCC2)c1)c1cccc2cccnc12 | n
COc1cccc(C(=O)N[C@@H]2CN(S(C)(=O)=O)C[C@H]2CN(C)C)c1 | n
Cc1cc(C)nc(NC2=NCC(=O)N2c2ccc(Cl)cc2Cl)n1 | n
CCCCn1c(=O)n(CC(=O)Nc2cccc(F)c2)c(=O)c2c1ncn2Cc1ccco1 | n
O=C(CCc1c[nH]c2ccccc12)OCC(=O)c1ccc2ccccc2c1 | n
CC(C)c1noc(CSc2nc(-c3ccco3)nc3ccccc23)n1 | n
CC(=O)Nc1ccccc1-c1nccc2c(=O)cc(N(C)c3ccccc3)oc12 | n
CC1=C/C(=N/NC(=S)Nc2ccc(Cl)cc2)CC(C)(C)C1 | n
CCCc1cc(NCCN(C)C)n2nc(C)c(-c3ccccc3)c2n1 | n
CC(C)N1CCN(c2ccc3nnc(C4CCC4)n3n2)CC1 | 28µM
CCN(C(=O)COC(=O)Cc1n[nH]c(=O)c2ccccc12)c1ccc(F)cc1 | n
COCc1ccc2c(c1)c(OC(C)(C)C(=O)NC1CCOCC1)nn2Cc1cccnc1 | n
CN1CCN(c2ccc3ncc(Nc4ccc(F)cc4)n3n2)CC1 | n
Cc1ccccc1-c1cc(C(=O)NCCc2cnc[nH]2)c2c(c1)N(C)CCO2 | 35µM
O=C(Nc1ccccc1O)c1nn(-c2ccccc2)c(=O)c2ccccc12 | n
CCOC(=O)Cc1nnc(SC(C)C(=O)Nc2ccc(F)c(F)c2)n1Cc1ccccc1 (stereo not drawn) | n
CC(C)(C)C(=O)Nc1ccc(C(=O)Nc2ccc(CC(=O)O)cc2)cc1 | n
SMILES | KDM5B inhibitor
COc1ccc(S(=O)(=O)Nc2nc3ccccc3nc2Nc2ccc(Br)cc2)cc1 | n
CN(C)C(=O)c1nc(-c2cccc(C(F)(F)F)c2)c2ccccn12 | 35µM
CN(C)Cc1nnc(C2CC(NC(=O)c3nc4ccccc4[nH]3)C2)n1C (stereo not drawn) | 22µM
COc1ccc(C(=O)CSC#N)cc1 | n
COc1ccc(C(=O)C(C)Sc2nnc3ccccn23)cc1OC (stereo not drawn) | n
COc1cccc(CN2CCC(Cc3ncc(C)n3Cc3ccccc3)C2)c1 (stereo not drawn) | n
O=C(O)/C(=C\c1ccc(OCc2ccccc2)cc1)NC(=O)c1ccccc1 | n
Cc1cc(Oc2cc(C#N)c(C#N)cc2Oc2ccc(Cl)c(C)c2)ccc1Cl | n
Cc1ccc(C(=O)N2CCN(c3cc(-c4ccc(Cl)cc4)[nH]n3)CC2)cc1F | n
COCCCNc1ncnc2c1nnn2C | n
CC(C)NC(=O)c1nc(-c2cccc(C(F)(F)F)c2)c2cnccn12 | 32µM
CCOC(=O)/C(C#N)=C\c1ccc(-c2cccc(C(F)(F)F)c2)o1 | n
COc1ccc(C(=O)OCc2ccc(Cl)c(Cl)c2)c(OC)c1OC | n
O=C(Nc1nn(Cc2ccccc2)c2cccc(N3CCOCC3)c12)C1CCC1 | 25.1µM
CC(C)c1noc(-c2cn(C3CCCN(C(=O)c4ccc[nH]4)C3)nn2)n1 (stereo not drawn) | n
CC(C)(Oc1nn(CCN2CCOCC2)c2ccccc12)C(=O)NCCc1ccccc1 | n
CCCNC(=O)Cc1ccc(N(Cc2ccccc2)C(=O)c2ccco2)cc1 | n
O=C(CN1CC2CC(C1)[C@H]1CCCC(=O)N1C2)Nc1ccc2c(c1)OCCO2 (stereo partly drawn) | n
COc1cccc([S+](=O)([O-])N2CCC(c3nnc4n3C(C(=O)O)CC4)CC2)c1 (stereo not drawn) | 79µM
Cc1cccc(-c2ccc3c(c2)C(=O)N2CC[C@H](NC(=O)C4CCCC4)[C@H]2C(=O)N3)c1C | n
COc1ccccc1C(=O)Nc1ccc([C@H]2OCC(=O)N(Cc3cccnc3)[C@@H]2CO)cc1 | n
CC1C=CC(C)N1c1ncnc2c1CN(C1CCNC1)C(=O)CN2C (stereo not drawn) | 89µM
CCN1CCN(CCOc2ccc3cc(-c4ccccc4)c(=O)oc3c2)CC1 | n
CCC(=O)N1CCc2c(C(=O)NCc3cccnc3)cccc21 | n
COc1cc(-c2cn(C)c(=O)n3cc(CNc4ccccc4)nc23)ccn1 | n
SMILES | KDM5B inhibitor
CCCOc1cccc(C(=O)N2CCN(C(=O)C3CCCO3)CC2)c1 (stereo not drawn) | n
O=C(O)CCNS(=O)(=O)c1ccc(Cl)c(Cl)c1 | n
CCc1noc(-c2cccn3c(CNC(=O)c4cc(Cl)ccc4F)nnc23)n1 | 28µM
O=C(NCc1ccc(F)cc1)C1(CCO)CCN(c2ncccn2)C1 (stereo not drawn) | 28µM
COc1ccc(CN2CCC[C@H]2c2nc(-c3cncnc3N)no2)cc1 | n
COc1ccc(NC(=O)NCC2CCN(CCc3ccc(F)cc3)CC2)cc1OC | n
O=C(CSc1nc2cc(C(F)(F)F)ccc2n1Cc1ccccc1)c1ccc(Br)s1 | n
O=C(CN1CCN(Cc2ccccn2)CC1)Nc1cccc2nsnc12 | n
COCCN1Cc2ccc(Nc3ccc(OC)cc3)nc2C(C)(C(=O)NC(C)C)C1 (stereo not drawn) | n
COCCc1noc([C@@H]2CN(Cc3ccccc3C#N)C[C@H]2CO)n1 | n
CC(C1CC1)N(Cc1ccccc1)C(=O)CSc1cc(C(N)=O)c2ccccc2n1 (stereo not drawn) | n
Cc1ccc(-c2cc(C(=O)NCCCc3[nH]nc(N)c3C#N)c3ccccc3n2)o1 | n
Cc1ccc(-n2c(SCC(=O)NC(C)c3cc4ccccc4o3)nnc2N2CCOCC2)cc1 (stereo not drawn) | n
Cc1oc2ccn(Cc3ccc(F)cc3)c(=O)c2c1C(=O)N1CCN(c2ccccn2)CC1 | 22µM
CN(C)C[C@@H]1CN(c2ncccn2)C[C@H]1NC(=O)c1ccccc1C(F)(F)F | 22µM
CC(=O)NC1(C)CCN(Cc2ccc(Nc3ccc(N4CCOCC4)c(F)c3)cc2)C1 (stereo not drawn) | n
CC(=O)N1CCC(N2CC[C@H](c3nc4ccccc4s3)C2)CC1 | 32µM
Cc1cn2nc(-c3nc(C4CCCN(C(=O)c5ccc(C)s5)C4)no3)cc2c(=O)[nH]1 (stereo not drawn) | 28.2µM
COc1ccccc1C(=O)NC[C@@H]1CC[C@H]2C[C@@H]1C2(C)C | n
COC(=O)c1ccccc1NC(=O)Cn1cccc1-c1nc(-c2ccccc2)no1 | 28µM
c1cncc(-c2ccnc(NCCCn3nccc3C3CC3)n2)c1 | 28.2µM
COc1ccc(-c2coc3cc(OCC#N)ccc3c2=O)cc1OC | n
C#CCOc1nc2c(c(=O)n(C)c(=O)n2C)n1Cc1c(Cl)cccc1Cl | n

Bioassay records as filed in PubChem.
